In publication PMC12136788 one finds binding signal data, which are given here for 14 molecules.

T1: UNK ZnF1-3 (human, UniProt Q9C0B0 31-174)
T1 sequence: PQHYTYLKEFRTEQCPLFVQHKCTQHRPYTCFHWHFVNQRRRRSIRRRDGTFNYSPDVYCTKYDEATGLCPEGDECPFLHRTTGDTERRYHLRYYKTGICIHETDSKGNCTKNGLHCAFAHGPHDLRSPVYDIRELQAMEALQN

B1: chr8:114060920:114060921:+_ENSMUSG00000033545_ENSMUST00000095176|mus_mus|FALSE|FALSE (ssRNA)
RNA: GGGAGUUCUACAGUCCGACGAUCCGGGUGGAGGUCUGGGCGAACAUAAAGGCGGAGGGUUGGGGUUGGGGAGAGUCACAAAAGAGCCCCGAGGGGAGAAAAAUGAAAAAAGGUGAGGGGGGGAAUCCUCAAAAAAAAUCCGCGCAACAGAGGAUUGAGCAUCA
B2: chr17:45760540:45760541:+_ENSG00000108424_ENST00000290158|hu_hu|motif|central (ssRNA)
RNA: GGGAGUUCUACAGUCCGACGAUCUUUCCCUAGAGUAAAAAAAACAAAAAACAAAACCAAAAAAAAAAAACAAAACAAAACCGGAAGAGCGUCUUUCCUCUGUGUGUGUGUUUUUUUUUUUUUUUUUUUUUUUUUUUUUACAUCCAACAGAGGAUUGAGCAUCA
B3: chr3:41267201:41267202:+_ENSG00000168036_ENST00000349496|hu_mus|motif|central (ssRNA)
RNA: GGGAGUUCUACAGUCCGACGAUCCAAGAAUUUCACGUUUGUUUUGUUGAGCAAAGCAACCAUUUUCUGCAGUCCACCAGCGGGGCGCACUGCCAUUUUAGCUCCUUCCUGAUGGAGCAGGAGAUUAUGCAGUGUCGUGAUGGCCAACAGAGGAUUGAGCAUCA
B4: chr17:15081082:15081083:+_ENSMUSG00000050088_ENSMUST00000052691|mus_mus|FALSE|FALSE (ssRNA)
RNA: GGGAGUUCUACAGUCCGACGAUCUGCUCCAGCAUAUUCAAGGGAUCAGAAGAGAAUUUCAAGCACCAGUUUCAAAAUGCUAAUCAAUAUCGUCCAGAGAACUGAUUCCUCCUCUUGGGCUGCCUCUUCUGGAGCGUAAGCCUGCAACAGAGGAUUGAGCAUCA
B5: chr2:203071915:203071916:-_ENSG00000116030_ENST00000392246|hu_mus|motif|central (ssRNA)
RNA: GGGAGUUCUACAGUCCGACGAUCCUAAGAGAUGGAGUGCCAGUAUUCAAUUUUCAUUUUGAACACCACAUUACAAAAGAACGGUUUUUAAAAAUAAAAAAGGAUUGAGGGAAAGGAAAAAUAAAAAAUAAAAAGAAUUAUCUACAACAGAGGAUUGAGCAUCA
B6: chr13:113752066:113752067:+_ENSG00000126217_ENST00000375604|hu_mus|FALSE|FALSE (ssRNA)
RNA: GGGAGUUCUACAGUCCGACGAUCAGGGGAAGUGGGGCCUGCCCUGACGUGGAGAGGCAGCCAGUGCCUGAGUUGCUGAGGAUGACUGACAGCAUGGAGUUAUACAUUUUCUUUAAAAAUAAUAAAAAUAUCCUAAUUUAAUGACAACAGAGGAUUGAGCAUCA
B7: chr8:96496865:96496866:-_ENSMUSG00000031751_ENSMUST00000053766|mus_hu|motif|central (ssRNA)
RNA: GGGAGUUCUACAGUCCGACGAUCGCAGUCCAGUCAACACCAGAAGAGAUCAUACCUACAGUUAAAAUUUGCAGUGUUUCGGAGGGGAAGAGAAAUGUCACAUAGAAAGUAUUACAAAGAAGGAUUAAAUUUAUCAGCUGUCCACAACAGAGGAUUGAGCAUCA
B8: chr2:203071915:203071916:-_ENSG00000116030_ENST00000392246|hu_mus|FALSE|FALSE (ssRNA)
RNA: B5 RNA with G82U, G83A
B9: chr2:55200753:55200754:-_ENSG00000115310_ENST00000317610|hu_mus|FALSE|FALSE (ssRNA)
RNA: GGGAGUUCUACAGUCCGACGAUCUUGGAUUUUGGCCAUGGCAUCCUUAACGCUCUUGUUUGCAAGUCCUAGAUAAUGAUCUAUCUGCGCCUGAUGCCGUUCAUAUAUAACAGGAAUACUGAAGAGUGAGAUCAGAGCUAAAAUCAACAGAGGAUUGAGCAUCA
B10: chr6:31461392:31461393:+_ENSMUSG00000025609_ENSMUST00000026699|mus_mus|motif|central (ssRNA)
RNA: GGGAGUUCUACAGUCCGACGAUCACCUGACGGACACUAGAGGCUUUGGAUAACCAUGUCAUUUCAACAGUAAGACAAACGGUAGAGACAACCCCCACAGUCAAAAACCACAUAUAAAAAUUAGAAUUUGCUUAAUACAGAAAACAACAGAGGAUUGAGCAUCA
B11: chr16:36085169:36085170:+_ENSMUSG00000075229_ENSMUST00000164916|mus_mus|FALSE|FALSE (ssRNA)
RNA: GGGAGUUCUACAGUCCGACGAUCCUUUAAUAACGUUAAGUCAUCCAGGUUCUUUUCUCUCUCUUCUCGGAGACUUUUUACUACUGCUGAGGUCUGGGCUAUACAGUUCUUUAUAACUCUGUCCCUACUGACAUGAGCUGCCAUCAACAGAGGAUUGAGCAUCA
B12: chr3:100438856:100438857:+_ENSG00000114354_ENST00000490574|hu_hu|motif|central (ssRNA)
RNA: GGGAGUUCUACAGUCCGACGAUCAACAAAUAAUGUCAGUUUCAGUAUCCUACUGCACUGAAUUGCAAAGGAAAGGUCAGAACGGUCAAAAAUUGUUAUAAGAUCUCCAUCUUCAUCUUUAUACUUUAUUGUUACUUCAUCAUUCAACAGAGGAUUGAGCAUCA
B13: chr11:51935959:51935960:+_ENSMUSG00000020349_ENSMUST00000020608|mus_hu|FALSE|FALSE (ssRNA)
RNA: GGGAGUUCUACAGUCCGACGAUCGGUUCUGACAAUAACAAAGAACAACAUGGGGCUGAGAUUUGAGUAGGGAAUAAACUGAGUGCAGACAAAUCAUAUAAUUAAAUUAAACGGUAUCCCUGAAAAUAAAAAGAACAAUUUCAACAACAGAGGAUUGAGCAUCA
B14: 110847190_110847310_5644_3pUTR_ENSMUSG00000021700_ENSMUST00000167824|mouse|control|control (ssRNA)
RNA: GGGAGUUCUACAGUCCGACGAUCUAGUUGCUGAGGGGAACUGAAGAAUGAGGCAAUGCUGUUCUGUGGGGAUAGUGCUUUUAGAAUAUCCUUAAUCAUUUUUUUUUAAAAAACAUGUGGCAGUAUAAAAGGACUACACAAUGACAACAGAGGAUUGAGCAUCA

Residue numbers refer to the chain shown, from its start. Whole data set: some 24,000 sequences, median “enrichment r” near 0.99, cut for the highest 2% near 3.7. The sample as a whole holds a higher share of the highest values than the screen did.

The target of the assay is T1, UNK ZnF1-3. The assay can be described thus: nsRBNS (natural sequence RNA bind-n-seq); RBNS binding buffer (assumed for nsRBNS): 25 mM Tris pH 7.5, 150 mM KCl, 3 mM MgCl2, 0.01% Triton X-100, 500 ug/ml BSA, 20 U/ml SUPERase-In, 4 C; UNK is unkempt and MSI1 is Musashi-1; names of the RNAs are library labels; protein concentration not given here; high values mean tight binding.
Regarding B1, the binding signal was 4.66 enrichment R.
The figure for B2 is 3.38 enrichment R; for B3 it is 0.539 enrichment R.
The figure for B4 is 1.42 enrichment R; for B5 it is 10.9 enrichment R.
The figure for B6 is 3.79 enrichment R; for B7 it is 3.52 enrichment R.
B8 came in with a binding signal of 10.6 enrichment R.
Molecule B9 had a binding signal of 1.23 enrichment R.
The value for B10 was 3.37 enrichment R; that for B11 was 0.477 enrichment R; that for B12 was 0.76 enrichment R.
In turn, B13 showed a binding signal of 3.8 enrichment R.
The molecule B14 came in with a binding signal of 1.67 enrichment R.
